Measured values: the supplement of paper PMC10849652
Targets with a hit are over-represented here; the source holds about 7,900 in all. About 0.6% of all pairs of compound and target were hits. Unmarked numbers belong to inactive results.

compound: c1cn2cc(-c3ccc4cn[nH]c4c3)nc(Nc3ccc(N4CCOCC4)cc3)c2n1 [entospletinib]; assay: log2 fold change, soluble protein after heating vs DMSO (PISA); higher = thermal stabilisation; K562 cells, 10 uM, 30 min; active = over 0.2 and 3.5 SD of the protein, either way, in both replicates (recomputed)
How it was run: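 K562 cells at 2×10^6 cells/mL were exposed to 10 μM compound for 30 min, then aliquots were heated for 3 min across 48°C-58°C, pooled, and extracted in PBS containing 0.5% NP-40 at 4°C. The supernatant after 21,000xg for 90 min was taken as soluble protein and measured by TMTpro 16plex LC-MS/MS with channel sums equalised. Thermal stability is reported relative to control samples, with values from duplicates. Fold changes are given on a log2 scale.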

Sequence of UniProt O15460 (O15460 whole entry, looked up): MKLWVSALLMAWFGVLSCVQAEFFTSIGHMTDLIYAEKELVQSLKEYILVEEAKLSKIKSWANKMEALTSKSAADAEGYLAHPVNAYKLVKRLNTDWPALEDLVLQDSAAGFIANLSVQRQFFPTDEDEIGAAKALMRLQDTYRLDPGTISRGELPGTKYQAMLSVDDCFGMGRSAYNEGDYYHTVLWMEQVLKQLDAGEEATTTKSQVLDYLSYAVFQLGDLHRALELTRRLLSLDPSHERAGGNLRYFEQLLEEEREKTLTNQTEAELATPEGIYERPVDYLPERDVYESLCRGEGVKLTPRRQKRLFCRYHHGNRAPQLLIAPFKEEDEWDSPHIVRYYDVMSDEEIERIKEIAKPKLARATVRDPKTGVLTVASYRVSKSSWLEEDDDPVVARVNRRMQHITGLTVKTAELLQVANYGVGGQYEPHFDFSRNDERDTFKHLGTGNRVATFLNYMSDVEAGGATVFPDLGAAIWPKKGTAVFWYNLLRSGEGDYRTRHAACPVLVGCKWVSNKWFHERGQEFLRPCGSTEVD
Sequence of UniProt Q7Z3U7 (Q7Z3U7 whole entry, looked up): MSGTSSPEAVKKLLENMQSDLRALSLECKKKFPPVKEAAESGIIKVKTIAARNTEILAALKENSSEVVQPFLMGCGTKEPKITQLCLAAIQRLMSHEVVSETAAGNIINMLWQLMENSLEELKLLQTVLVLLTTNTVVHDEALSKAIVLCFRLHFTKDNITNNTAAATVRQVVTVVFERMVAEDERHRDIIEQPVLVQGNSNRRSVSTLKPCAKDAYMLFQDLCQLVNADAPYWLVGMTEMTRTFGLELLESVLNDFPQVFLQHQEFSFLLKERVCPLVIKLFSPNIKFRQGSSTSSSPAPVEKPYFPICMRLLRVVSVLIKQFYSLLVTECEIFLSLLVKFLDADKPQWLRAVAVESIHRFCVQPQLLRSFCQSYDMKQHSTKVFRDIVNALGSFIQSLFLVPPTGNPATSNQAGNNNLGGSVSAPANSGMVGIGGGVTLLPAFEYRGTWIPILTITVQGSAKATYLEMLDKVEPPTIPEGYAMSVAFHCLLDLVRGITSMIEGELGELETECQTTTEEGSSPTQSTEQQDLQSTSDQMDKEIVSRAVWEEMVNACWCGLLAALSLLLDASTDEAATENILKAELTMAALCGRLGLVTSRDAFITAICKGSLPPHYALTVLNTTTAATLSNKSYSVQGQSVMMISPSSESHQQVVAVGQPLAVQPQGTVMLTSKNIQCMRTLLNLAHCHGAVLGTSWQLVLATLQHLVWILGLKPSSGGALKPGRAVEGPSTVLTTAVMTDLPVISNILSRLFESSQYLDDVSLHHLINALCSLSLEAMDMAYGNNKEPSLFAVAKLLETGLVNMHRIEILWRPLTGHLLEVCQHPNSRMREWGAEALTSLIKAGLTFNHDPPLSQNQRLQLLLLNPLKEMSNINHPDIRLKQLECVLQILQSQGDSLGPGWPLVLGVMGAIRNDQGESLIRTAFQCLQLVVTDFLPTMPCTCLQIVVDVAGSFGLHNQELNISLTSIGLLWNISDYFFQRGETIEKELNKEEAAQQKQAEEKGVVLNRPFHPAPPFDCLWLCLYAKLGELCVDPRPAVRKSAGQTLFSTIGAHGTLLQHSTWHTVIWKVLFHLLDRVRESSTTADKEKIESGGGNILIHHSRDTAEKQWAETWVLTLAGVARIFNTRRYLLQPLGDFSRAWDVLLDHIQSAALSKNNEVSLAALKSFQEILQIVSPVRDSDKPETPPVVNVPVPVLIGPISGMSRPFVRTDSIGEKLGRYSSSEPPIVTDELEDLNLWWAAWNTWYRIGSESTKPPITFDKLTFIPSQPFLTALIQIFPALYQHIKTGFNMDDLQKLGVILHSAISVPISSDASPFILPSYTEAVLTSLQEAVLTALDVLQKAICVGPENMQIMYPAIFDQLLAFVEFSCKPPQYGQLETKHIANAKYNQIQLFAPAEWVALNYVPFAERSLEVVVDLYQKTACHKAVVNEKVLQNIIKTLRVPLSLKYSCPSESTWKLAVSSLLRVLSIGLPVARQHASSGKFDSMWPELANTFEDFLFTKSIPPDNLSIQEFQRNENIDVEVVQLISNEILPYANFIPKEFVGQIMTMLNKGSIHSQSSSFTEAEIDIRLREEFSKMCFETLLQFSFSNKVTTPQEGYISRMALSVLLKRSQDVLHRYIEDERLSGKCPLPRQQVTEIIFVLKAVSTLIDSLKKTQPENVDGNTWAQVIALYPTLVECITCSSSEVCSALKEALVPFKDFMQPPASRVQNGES
Sequence of UniProt O60551 (O60551 whole entry, looked up): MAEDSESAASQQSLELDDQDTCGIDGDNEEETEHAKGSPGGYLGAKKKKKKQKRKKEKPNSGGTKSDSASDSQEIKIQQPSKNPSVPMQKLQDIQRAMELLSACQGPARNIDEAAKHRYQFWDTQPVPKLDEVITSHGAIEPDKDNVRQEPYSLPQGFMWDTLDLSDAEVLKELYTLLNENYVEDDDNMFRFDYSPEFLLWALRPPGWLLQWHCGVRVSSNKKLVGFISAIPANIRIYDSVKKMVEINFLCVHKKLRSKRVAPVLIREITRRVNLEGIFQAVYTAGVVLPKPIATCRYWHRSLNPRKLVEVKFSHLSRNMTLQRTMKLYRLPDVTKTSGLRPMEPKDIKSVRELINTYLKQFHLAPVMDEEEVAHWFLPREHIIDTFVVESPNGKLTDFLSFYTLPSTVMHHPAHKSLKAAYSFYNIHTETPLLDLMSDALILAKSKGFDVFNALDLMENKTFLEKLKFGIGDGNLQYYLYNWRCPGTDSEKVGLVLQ
Sequence of UniProt P04181 (P04181 whole entry, looked up): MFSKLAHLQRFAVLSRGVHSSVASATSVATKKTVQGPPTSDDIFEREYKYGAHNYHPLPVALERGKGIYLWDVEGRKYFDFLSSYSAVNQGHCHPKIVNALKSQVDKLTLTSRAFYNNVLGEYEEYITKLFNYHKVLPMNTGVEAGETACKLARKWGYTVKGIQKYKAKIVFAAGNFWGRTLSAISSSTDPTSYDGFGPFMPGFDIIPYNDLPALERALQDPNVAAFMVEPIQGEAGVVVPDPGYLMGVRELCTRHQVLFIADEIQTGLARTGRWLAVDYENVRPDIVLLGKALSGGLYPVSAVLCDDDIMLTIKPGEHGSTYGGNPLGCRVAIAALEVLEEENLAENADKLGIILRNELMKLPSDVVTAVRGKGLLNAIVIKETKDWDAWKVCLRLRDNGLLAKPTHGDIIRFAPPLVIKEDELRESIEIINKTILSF
Sequence of UniProt Q92692 (Q92692 whole entry, looked up): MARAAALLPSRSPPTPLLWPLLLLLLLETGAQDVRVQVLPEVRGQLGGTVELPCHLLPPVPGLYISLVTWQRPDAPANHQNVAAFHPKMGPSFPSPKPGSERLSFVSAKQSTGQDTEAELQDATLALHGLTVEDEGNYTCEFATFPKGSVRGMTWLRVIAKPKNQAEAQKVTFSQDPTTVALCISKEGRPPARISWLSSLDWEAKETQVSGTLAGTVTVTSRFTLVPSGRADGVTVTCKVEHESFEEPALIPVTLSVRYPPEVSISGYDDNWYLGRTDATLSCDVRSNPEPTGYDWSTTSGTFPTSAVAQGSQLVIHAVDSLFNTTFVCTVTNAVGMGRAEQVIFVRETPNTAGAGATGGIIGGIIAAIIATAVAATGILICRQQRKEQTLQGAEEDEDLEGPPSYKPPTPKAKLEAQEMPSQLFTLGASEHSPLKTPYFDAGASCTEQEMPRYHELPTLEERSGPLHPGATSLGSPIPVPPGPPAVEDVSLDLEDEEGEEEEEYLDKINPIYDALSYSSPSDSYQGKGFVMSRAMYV
Sequence of UniProt O75438 (O75438 whole entry, looked up): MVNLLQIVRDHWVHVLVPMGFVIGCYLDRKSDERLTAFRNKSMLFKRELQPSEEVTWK
Sequence of UniProt P84157 (P84157 whole entry, looked up): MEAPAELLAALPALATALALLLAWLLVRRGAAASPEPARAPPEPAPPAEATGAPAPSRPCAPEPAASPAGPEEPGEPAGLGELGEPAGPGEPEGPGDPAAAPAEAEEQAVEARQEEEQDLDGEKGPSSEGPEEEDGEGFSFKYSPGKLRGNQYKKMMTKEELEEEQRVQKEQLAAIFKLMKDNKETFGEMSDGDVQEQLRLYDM
Sequence of UniProt Q8WX92 (Q8WX92 whole entry, looked up): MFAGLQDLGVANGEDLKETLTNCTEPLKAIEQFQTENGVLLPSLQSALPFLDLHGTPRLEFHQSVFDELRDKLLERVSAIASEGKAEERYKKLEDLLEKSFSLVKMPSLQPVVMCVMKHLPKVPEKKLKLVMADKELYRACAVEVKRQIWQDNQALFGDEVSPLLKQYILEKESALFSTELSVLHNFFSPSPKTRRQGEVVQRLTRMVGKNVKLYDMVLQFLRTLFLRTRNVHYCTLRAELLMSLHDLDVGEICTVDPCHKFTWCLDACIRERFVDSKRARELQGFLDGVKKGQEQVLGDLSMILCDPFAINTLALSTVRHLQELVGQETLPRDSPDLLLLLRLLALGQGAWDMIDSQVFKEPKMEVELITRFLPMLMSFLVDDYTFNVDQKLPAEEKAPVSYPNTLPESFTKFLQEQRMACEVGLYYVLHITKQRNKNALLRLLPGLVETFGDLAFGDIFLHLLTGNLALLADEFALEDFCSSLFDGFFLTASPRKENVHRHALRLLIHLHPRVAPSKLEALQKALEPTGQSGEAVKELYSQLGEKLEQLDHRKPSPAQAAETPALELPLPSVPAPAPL

Row | Target | log2 fold change
1 | MRPS24 (UniProt Q96EL2) | 0.086
2 | MRPS2 (UniProt Q9Y399) | 0.059
3 | MXRA7 (UniProt P84157) | -0.008
4 | NELFB isoform 2 (UniProt Q8WX92) | -0.039
5 | MON2 isoform 5 (UniProt Q7Z3U7) | 0.014
6 | NDUFB1 (UniProt O75438) | 0.017
7 | NMT2 (UniProt O60551) | 0.023
8 | NECTIN2 (UniProt Q92692) | -0.016
9 | P4HA2 (UniProt O15460) | 0.021
10 | OSBPL3 (UniProt Q9H4L5) | 0.171
11 | OAT (UniProt P04181) | -0.012
